These results are taken from PubChem BioAssay AID488969 (Vanderbilt High Throughput Screening Facility, 2010).

Over roughly 110,000 compounds, “z-score” has its median near -0.1; the highest 2% begin near 2. The entries come from a sample that favours the highest values as a whole. Activity calls are given as the source filed them.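 How the source made its calls: active means z-score in the third read window above 3 or below -3; inactive means the rest.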

For the assay, the target named is Metabotropic glutamate receptor 8 (Rattus norvegicus) (UniProt P70579). Description: mGluR8 Gi/Go-coupled signaling modulation – cell-based, rat, thallium flux, HTS, primary screen (AID 488969). The conditions noted are these: HEK293 rat mGluR8, GIRK (G protein-gated inwardly rectifying potassium channel) thallium flux, FluoZin2; at 10 µM; stronger effect = higher value; submaximal glutamate (EC20) added with thallium.
Metabotropic glutamate receptor 8 (Rattus norvegicus), sequence (P70579 whole entry, looked up): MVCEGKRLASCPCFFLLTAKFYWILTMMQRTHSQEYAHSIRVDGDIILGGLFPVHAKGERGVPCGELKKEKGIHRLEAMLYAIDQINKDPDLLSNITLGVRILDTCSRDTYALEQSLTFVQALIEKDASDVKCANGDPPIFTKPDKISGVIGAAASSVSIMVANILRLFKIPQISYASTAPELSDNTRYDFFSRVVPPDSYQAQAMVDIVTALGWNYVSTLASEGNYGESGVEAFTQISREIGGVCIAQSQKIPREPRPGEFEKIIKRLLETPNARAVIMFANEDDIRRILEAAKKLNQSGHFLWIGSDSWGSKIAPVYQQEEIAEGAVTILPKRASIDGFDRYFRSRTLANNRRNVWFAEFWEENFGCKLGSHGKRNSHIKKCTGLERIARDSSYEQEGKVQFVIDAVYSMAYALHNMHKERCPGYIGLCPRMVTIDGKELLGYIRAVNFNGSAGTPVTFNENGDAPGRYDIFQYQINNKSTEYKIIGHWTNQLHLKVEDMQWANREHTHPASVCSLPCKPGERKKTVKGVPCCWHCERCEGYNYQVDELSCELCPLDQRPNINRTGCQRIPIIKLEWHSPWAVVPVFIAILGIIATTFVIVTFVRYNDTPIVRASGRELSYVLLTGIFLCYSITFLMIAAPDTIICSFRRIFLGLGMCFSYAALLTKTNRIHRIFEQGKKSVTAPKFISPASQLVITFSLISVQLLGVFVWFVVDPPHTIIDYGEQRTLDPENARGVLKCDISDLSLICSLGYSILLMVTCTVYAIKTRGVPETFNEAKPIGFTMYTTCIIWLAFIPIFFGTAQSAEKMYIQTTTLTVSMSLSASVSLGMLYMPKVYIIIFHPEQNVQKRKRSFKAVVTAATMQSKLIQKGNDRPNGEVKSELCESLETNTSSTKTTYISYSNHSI
`Cc1ccc(Cn2c(SCC(N)=O)nc3c2c(=O)n(C)c(=O)n3C)cc1`: the z-score is -0.328. With `CCc1cccc(CC)c1NC(=O)COC(=O)c1cccc(-c2ccc(OC(C)=O)cc2)c1` the figure was -1.91; with `Cc1ccc(C(O)CN2C3=NCCCN3c3ccccc32)cc1` (configuration not stated), 1.16; with `CCCc1cc(C(=O)Nc2sc3c(c2C#N)CCC3)no1`, 2.21. With `O=C(Nc1ccc(N2CCOCC2)cc1)C1CCCN(S(=O)(=O)c2ccccc2)C1` (configuration not stated) the figure was 0.446. The same measure for `COC(=O)c1cc(-c2cccc(OC)c2)on1`: -1.1; for `O=C(NCc1nnc(SCC(=O)N2CCCCCC2)o1)c1ccco1`: -0.474; for `Cn1c(=O)c2c(nc3sccn32)n(C)c1=O`: 3.7 (active).

The compound `CC(C)CNS(=O)(=O)c1ccc(S(=O)(=O)NC2CCOC(C)(C)C2)cc1` (configuration not stated) registered a z-score of -0.235. In turn, `COc1ccc(Nc2nc(N)nc(COc3ccc(OC)cc3)n2)cc1` showed a z-score of -0.113. The same measure for `O=C(NC1CCCCC1)C(c1ccc(O)cc1)N(CC1CCCO1)C(=O)C1COc2ccccc2O1` (configuration not stated): 0.338; for `O=C(Cn1cncc1-c1ccc([N+](=O)[O-])cc1)Nc1cccc2ccccc12`: -0.199; for `Nc1ncnc2c1ncn2CCNCCc1ccccc1`: -0.981. `CCN(CC)CCn1c(NC(=O)c2ccc(Cl)cc2)nc2ccccc21`: the z-score is 4.18 (active).

Consider `Cn1nc(Oc2nc(N3CCOCC3)nc(N3CCOCC3)n2)ccc1=O`, for which the z-score came out at 0.165.

Take `Cc1cccc(N(CC(=O)Nc2ccc(F)cc2)S(C)(=O)=O)c1`: the z-score turned out to be 0.171. With `CCN(C(=O)CN1CCN(c2ccccc2O)CC1)c1c(N)n(Cc2ccccc2)c(=O)[nH]c1=O` the figure was 14.3 (active); with `Cc1ccc(C(=O)N/N=C/C2=Cc3ccccc3OC2C)cc1` (configuration not stated), 3.08 (active); with `CCCNC(=O)Cn1cnc2sc(C(=O)N3CCCC(C(=O)OCC)C3)c(C)c2c1=O` (configuration not stated), -1.05. The compound `COc1ccc(C2CC(c3ccc(Br)cc3)Nc3nc(N)nn32)cc1` (configuration not stated) returned a z-score of 1.67. As for `O=[N+]([O-])c1ccc(/C=N/NC(=S)Nc2ccccc2F)o1`, the z-score was 6.05 (active). With `O=C1CS/C(=N\c2ccccn2)N1C1CCCCC1` the figure was -0.393. `Clc1ccc(Oc2cnc3ccccc3n2)cc1` came in with a z-score of -0.22.

For the compound `CC1CC(C)CN(CCCNC(=O)Cn2ncc3c(=O)oc4ccccc4c32)C1` (configuration not stated), the z-score came to -0.462. The same measure for `Cc1ccc(C(=O)NC(=S)Nc2ccc(NC(=O)c3cccc(Cl)c3)cc2)cc1`: -0.278. In turn, `Cc1ccc2nc3sc(C(=O)NCc4ccco4)c(N)c3cc2c1` showed a z-score of -0.222.

In turn, `Cn1cc([N+](=O)[O-])c(C(=O)N/N=C/c2ccccc2)n1` gave a z-score of -0.138. For the compound `Cc1csc(SCC(=O)Nc2nc(-c3ccccc3)cs2)n1`, the z-score was 1.07.

Take `O=S(=O)(Nc1ccc(Cc2ccncc2)cc1)c1cccs1`: the z-score was -0.0895. With `O=C(NCCN1CCCCC1)c1ccco1` the figure was 0.151; with `CCn1c(SCc2ccc(C#N)cc2)nnc1-c1cccc(Cl)c1`, -0.177; with `COc1ccc(CS(=O)(=O)/C(Cl)=C(/Cl)C(=O)Nc2ccc(OC)nc2)cc1`, -0.34. With `O=C(CCC1COc2ccccc2O1)Nc1ccc(Cl)cn1` (configuration not stated) the figure was -0.27. With `CCC(C)(C)n1nnnc1C(C(C)C)N1CCSCC1` (configuration not stated) the figure was 0.805; with `COC(=O)c1ccccc1NC(=O)C1CCC(=O)N1S(=O)(=O)c1ccc(C)cc1` (configuration not stated), 0.251; with `CNC(=O)c1ccc2nc(NC(C)=O)sc2c1`, 8.42 (active). In the case of `Cc1nonc1OCC(C)(COc1nonc1C)NC(=O)c1ccccc1`, the z-score is -0.133. With `COc1cc(Cl)c(C)cc1NC(=O)CSC` the figure was 0.0277; with `Cc1ccc(-n2c(SCC(N)=O)nc3c(c2=O)C2(CCCC2)Cc2ccccc2-3)cc1`, -0.348. In turn, `Cc1ccc(C(=O)N/N=C2\SCC(=O)N2c2cc(C)ccc2C)cc1` returned a z-score of -0.396. The same measure for `CCOC(=O)c1ccc(NC(=S)NC2CCCC2)cc1`: 2.61; for `O=C(O)CCCCNS(=O)(=O)c1ccc(Cl)c(C(F)(F)F)c1`: -0.602. The same measure for `Cc1cc(C)c(Cn2cnc(-c3ccc([N+](=O)[O-])cc3)c2)c(C)c1`: -0.0263; for `CC1=C(CC/C(C)=N/NC(N)=S)C(C)(C)CCC1`: 1.85; for `CC(C)c1nc(NCc2ccccc2)c(C#N)c2c1CCCC2`: -0.133. Consider `CCCCNC(=O)CCCCCNS(=O)(=O)c1ccc(OC)cc1`, for which the z-score worked out at 1.14.

Take `Cc1nc(SCC(=O)Nc2cc(C)on2)c2c3c(sc2n1)CCCC3`: the z-score was 2.03. Consider `O=c1[nH]c2cc3c(cc2cc1C(c1nnnn1C1CCCCC1)N1CCSCC1)OCCO3` (configuration not stated), for which the z-score is 0.278. `COc1cccc(NC(=O)C(Sc2nc3ccccc3c(=O)n2CC(C)C)c2ccccc2)c1` (configuration not stated) yielded a z-score of 2.63. The same measure for `COC(=O)c1cc(NC(=O)C23CCC(C)(C(=O)O2)C3(C)C)cc(C(=O)OC)c1` (configuration not stated): 0.577; for `Cc1ccc(Nc2cc(C)nn2-c2nc(C)cc(=O)[nH]2)cc1`: 16.4 (active). The same measure for `CCOC(=O)c1nnc(-c2ccccc2)nc1Oc1ccccc1Cl`: -0.346; for `CCCC(=O)NC(=S)Nc1ccccc1N1CCOCC1`: -0.0717. With `CN(C)c1nc(Oc2ccc(N)cc2)nc(N(C)C)n1` the figure was 0.322; with `O=C(CN1C(=O)NC2(CCCC2)C1=O)N1CCN(C(=O)c2ccco2)CC1`, -1.15. The compound `COC(=O)Sc1nc(N2CCOCC2)c2c(c1C#N)CC(C)(C)OC2` displayed a z-score of -2.52. The same measure for `CC1(C)Cc2nc(NCCN3CCOCC3)c(C#N)cc2CO1`: 7.19 (active). The same measure for `C=CCOc1cccc(C2/C(=C(/O)c3ccc(Cl)cc3)C(=O)C(=O)N2CCN2CCOCC2)c1` (configuration not stated): -0.349; for `Cc1c(N2C(=O)CS/C2=N\N=C\c2ccc(Cl)cc2)c(=O)n(-c2ccccc2)n1C`: -0.118. With `CCOC(=O)N1CCC(N2C(=O)c3ccccc3C2Nc2ccccc2)CC1` (configuration not stated) the figure was -0.126. With `CCOC(=O)c1c(C)[nH]c(C(=O)COC(=O)CNC(=O)c2ccc(Cl)cc2)c1C`, the z-score was 5.97 (active). `CCOc1ccc(-n2c(C)nc3cc(C(=O)NCc4ccco4)ccc32)cc1`: the z-score is 0.364. With `O=C(COc1ccccc1)N1CCc2ccccc21` the figure was -0.0743; with `Cc1ccsc1C(=O)OCC(=O)N1CC(=O)Nc2ccccc21`, -0.081.

For `CCS(=O)(=O)c1ccc(S(=O)(=O)CC)s1`, the z-score is -0.137. Compound `Cc1ccc2cc(CN(Cc3ccco3)C(=O)c3ccccc3)c(=O)[nH]c2c1C` returned a z-score of -0.385. The same measure for `COc1ccc(OC(=O)c2cc3ccccc3o2)cc1`: 0.125; for `CC(=O)N1CCN(CC(=O)Nc2ccc(Cl)c(S(=O)(=O)N(C)C)c2)CC1`: -0.0302; for `CCc1ccccc1N1C(=O)c2ccccc2S1(=O)=O`: -0.409. In turn, `Cc1cc(-c2ccccc2)c(C#N)c(=S)[nH]1` showed a z-score of 0.152. The same measure for `COc1ccc(-n2c(C)nc3cc(C(=O)NCc4ccco4)ccc32)cc1`: 2.54; for `COc1cccc(C(=O)NCc2cn3ccsc3n2)c1`: 15.2 (active). With `Cn1c(=O)[nH]c(=O)c2c1nc(Br)n2CCCSc1nc2ccccc2o1` the figure was -0.621; with `O=C(CCNS(=O)(=O)c1ccc2c(c1)CCC(=O)N2)NCc1cccnc1`, -0.489; with `COc1cccc(CNC(=O)Cc2nc3nc(C)cc(C)n3n2)c1`, -0.187.

`Cc1csc(N(C(=O)c2cccc(S(=O)(=O)N(C)C)c2)c2ccccc2)n1` came in with a z-score of 2.2. The same measure for `O=C1CC(=C2c3ccccc3-c3ccccc32)C(=O)N1CCN1CCN(c2cccc(Cl)c2)CC1`: -0.0614; for `CCOC(=O)c1cc(CC)sc1NC(=O)c1cc(OC)c(OC)c(OC)c1`: 0.399; for `CCn1cc(C2=NC(C)(C)CO2)c2ccccc21`: -0.521.

Regarding `Oc1cccc(NC(=S)Nc2ccc(SC(F)F)cc2)c1`, the z-score was determined as 2.92. With `CCc1cccc(CC)c1NC(=S)N1CCn2cccc2C1c1cccnc1` (configuration not stated) the figure was 0.37; with `Fc1cccc2sc(Nc3nc4cc5c(cc4s3)OCO5)nc12`, 5.54 (active).
